# HepG2 tox: qHTS for Inhibitors of TGF-b: Cytotox Counterscreen; HepG2 CAGA-GFP viability, ATP luminescence, 18 h; hit rate 0.76% among 410,000; AID 588856, 2011; Potency, µM (top dose mostly 46.1 µM), inactives show top-dose activity change, negative = cytotoxicity, hits mostly cytotoxic
#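 CellTiter-Glo luminescence gave cytotoxicity after 18 hours at 37 degrees C. The cells were HepG2 CAGA-GFP in 1% FBS DMEM, stimulated with 500 pg/mL TGF-beta after compound addition. %Activity was normalised to no-cell wells (complete cell-killing) and DMSO (no toxicity), and curves were fitted and classified.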
# RORg inh: qHTS for inhibitors of ROR gamma transcriptional activity. Nuclear receptor ROR-gamma (Mus musculus), P51450. Drosophila S2 Gal4-RORgamma UAS-luciferase reporter, 20 h. Potency, µM (highest dose often 53.6 µM), for inactives: at the top dose activity change, negative = inhibition, actives largely listed as inhibitors. hit rate 5.4% among 310,000. AID 2551, 2010; also: % is scaled to controls: 0 for no effect and ±100 for the full control effect; nearly all actives have a fitted effect of over 60% in size
# Target sequence (P51450 whole entry, looked up, the tested form may be a part): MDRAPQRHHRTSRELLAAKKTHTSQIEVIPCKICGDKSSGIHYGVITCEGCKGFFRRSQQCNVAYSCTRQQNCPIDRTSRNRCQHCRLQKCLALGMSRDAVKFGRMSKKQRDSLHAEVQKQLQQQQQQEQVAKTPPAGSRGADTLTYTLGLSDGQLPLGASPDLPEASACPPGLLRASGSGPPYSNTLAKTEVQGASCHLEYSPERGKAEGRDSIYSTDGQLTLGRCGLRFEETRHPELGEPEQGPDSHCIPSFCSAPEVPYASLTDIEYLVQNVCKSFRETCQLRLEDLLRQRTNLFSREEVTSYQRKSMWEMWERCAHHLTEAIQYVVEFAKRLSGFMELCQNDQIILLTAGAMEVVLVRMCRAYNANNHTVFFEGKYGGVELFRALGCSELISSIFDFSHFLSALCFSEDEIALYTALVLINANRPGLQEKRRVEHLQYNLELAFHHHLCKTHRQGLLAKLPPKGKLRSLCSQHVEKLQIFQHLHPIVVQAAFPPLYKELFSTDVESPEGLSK
#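 Stably transfected Drosophila Schneider cells are the test system, with ROR gamma fused to Gal4 and luciferase under UAS control; luminescence is read after 20 hr of 700 uM copper sulfate induction at ambient temperature.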
# ATXN viability: Viability Counterscreen for Primary qHTS for Inhibitors of ATXN expression; Potency, µM (series often up to 56.7 µM), usual class: cytotoxic; S2 cells (HEK-293 line with an ATXN2-luciferase reporter) viability, CellTiter-Fluor protease fluorescence, 24 h; hit rate 0.49% among 400,000; AID 651635, 2014; also: nearly all actives have a fitted effect of over 40% in size
# ATXN2 expr inh: Primary qHTS for Inhibitors of ATXN expression; HEK-293 ATXN2-luciferase reporter, luminescence, 24 h; Potency, µM (doses to about 57 µM), inactives show at the highest dose activity change, negative = inhibition, usual class: inhibitors; hit rate 0.72% among 360,000; also: % is scaled to controls: 0 for no effect and ±100 for the full control effect; nearly all actives have a fitted effect of over 55% in size
#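 qHTS (up to 57 uM final) was run with 24 h compound exposure of reporter cells at 37 °C. Each well was multiplexed: SteadyGlo luminescence measured ATXN2-luciferase expression after a fluorogenic Gly-Phe-AFC viability readout (25 uM final).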
# Gal4-VP16 FLuc: VP16 counterscreen qHTS for inhibitors of ROR gamma transcriptional activity; Drosophila S2 Gal4-VP16 UAS-luciferase, luminescence, 20 h; Potency, µM (highest dose often 53.6 µM), without a hit: at the highest dose activity, negative = inhibition, usual class: inhibitors; hit rate 3.5% among 310,000; AID 2546, 2010;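 also: Gal4-VP16 expression switched on by copper sulfate through the metallothionein promoter; % is scaled to controls: 0 for no effect and ±100 for the full control effect; nearly all actives have a fitted effect of over 50% in size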
# TGFb inhibitor: qHTS for Inhibitors of TGF-b; HepG2 CAGA-GFP TGF-b/SMAD3 reporter, GFP fluorescence, 18 h; TGF-beta stimulated, 500 pg/mL final; hit rate 1.2% among 410,000; AID 588855, 2011; Potency, µM (top dose mostly 46.1 µM), for the others: top-dose activity, negative = inhibition, most hits filed as inhibitors; also: % is scaled to controls: 0 for no effect and ±100 for the full control effect; nearly all actives have a fitted effect of over 65% in size
#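 Per well, imaged GFP fluorescence of HEPG2 CAGA-GFP cells gives the signal; cells get compound, then TGF-beta (500 pg/mL final), 18 h at 37 degrees C; %Activity versus -TGF-beta and +DMSO controls.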
# * = called active by the depositor; i = inactive; ? = inconclusive; / = no result given; [ ] = remark or other dose. Compounds with a hit are over-represented: about 6.1% of the library has one in this group of screens. Calls follow the shape of the dose curve; as a rule, active = well fitted curve in the direction sought with a large enough effect; inconclusive = small, poorly fitted or top-dose-only effect, or another doubt; inactive = no such curve, though single readings can be large; an effect the other way counts as inactive or inconclusive. Potency is read from the fitted curve at half-maximal effect.
SMILES,HepG2 tox,RORg inh,ATXN viability,ATXN2 expr inh,Gal4-VP16 FLuc,TGFb inhibitor
Cc1cccc(C(=O)NC(=S)N2CCN(C)CC2)c1,-11%,1.3µM*,i,8%,8.9µM*,-6%
COC(=O)C(CC(=O)c1ccc(Br)cc1)n1ccnc1 (configuration not stated),7.9µM*,0.63µM*,/,/,1µM*,4.5µM*
Cc1cccc(N2CCN(S(=O)(=O)c3ccc4c(c3)C(C(C)C)C(=O)N4)CC2)c1C (configuration not stated),-57%,/,i,?,/,16µM*
CO[C@H]1[C@H](NC(=O)c2ccco2)c2ccccc2C12CCN(Cc1cccn1-c1ccccn1)CC2,/,/,i,/,/,/
Cc1ccc(CN(CC(O)COc2cccc3[nH]cc(C)c23)C(C)(C)C)cc1 (configuration not stated),13µM*,-9%,?,/,-20%,?
CCc1cccc(NC(=O)COC(=O)c2cn(CC)c3nc(C)ccc3c2=O)c1,-77%,/,i,6%,/,?
O=C(O)c1cc(-c2cccnc2)nc2ccccc12,-67%,6%,i,0%,-4%,0%
O=C(CN1c2ccccc2Sc2ccccc21)NNC(=O)Nc1ccc(Cl)c(Cl)c1,13µM*,15%,i,-10%,2%,?
CCN(CC)C(=O)c1[nH]cnc1C(=O)N[C@@H](C)C(=O)OCc1ccccc1,-14%,-24%,i,-9%,-6%,?
O=C(Nc1cccc(Cl)c1)Nc1nccs1,-30%,-11%,/,/,9%,?
O=C1CCC[C@@H](C2=CCCCC2=O)C1,/,25%[10 µM],/,/,-7%[10 µM],/
CCN(CC)C(=O)c1sc2c(c1C)c(=O)n(Cc1ccccc1)c(=O)n2Cc1ccccc1C,-19%,/,?,0%,/,-25%
NC(Cc1ccccc1)c1csc(Nc2ccc(C(=O)c3ccccc3)cc2)n1 (configuration not stated),-101%,/,?,?,/,?
CN(C)C(=S)N=c1ssc(=S)n1Cc1cccnc1,-45%,/,i,-30%,/,3.2µM*
Cc1ccc(-c2cc(C(=O)Nc3cc(C)ccc3C)[nH]n2)c(O)c1,8%,-11%,?,-11%,4%,-2%
CCN(C(=S)NC(=O)C1CCCC1)C1CCCCC1,-4%,4.5µM*,i,-5%,?,5%
O=c1[nH]c(N/N=C/c2ccc(O)cc2)nc2ccccc12,-8%,?,i,49%,-12%,-16%
S=C(Nc1cccc(Cl)c1)N1CCN(c2ccccn2)CC1,-5%,11µM*,i,117%,13µM*,?
COc1ccc(CNS(=O)(=O)c2ccc3c(c2)CC(C)N3C(=O)C2CC2)cc1 (configuration not stated),-6%,?,i,-20%,18µM*,-9%
CCN1CCCC1CNC(=O)c1cnn(-c2nccc(-c3ccccc3F)n2)c1C (configuration not stated),/,/,i,/,/,/
Cc1ccc(NC(=S)NC(=O)c2ccc(F)cc2)cc1S(=O)(=O)Nc1ccccc1Cl,-3%,4.5µM*,i,?,6.3µM*,?
Cc1cnc(C(=O)Nc2nnc(SCc3c(Cl)cccc3Cl)s2)cn1,-14%,2µM*,i,-24%,5µM*,-13%
C/C(=N\S(=O)(=O)c1ccc(C)cc1)NC(=S)Nc1ccccc1,-17%,11µM*,i,-4%,-13%,-12%

# Screening data as filed in PubChem BioAssay.
